# Only some compounds are listed: those with a hit (about 2.9% of all), similar ones and a draw of the others.
# MEKK2 WT-MEK5: raises or lowers MEK5 binding to wildtype human MEKK2 PB1 domain; Q9Y2U5; bead flow cytometry, Alexa488-MEK5 binding to MEKK2 WT; actives lie on both sides; binding response (% of control), % at 10 µM; actives 1.1% (n = 290,000); in the data active means binding response below about 67% or above about 130%
# MEKK2mut PB1 HTS: signal of MEK5 binding to mutant human MEKK2 PB1 domain; bead flow cytometry, Alexa488-MEK5 binding to MEKK2 mutant; percent response, % at 10 µM; actives 0.35% (n = 290,000); in the data active means percent response above about 24%, passing the limit was not always enough
# ABCB6 inh MLPCN: human ABCB6 transporter inhibition. K562-ABCB6 porphyrin accumulation, flow cytometry, 1 h; active compounds read low. fluorescence ratio to DMSO, % at 10 µM. actives 0.19% (n = 360,000). AID 602162;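 active means fluorescence ratio to DMSO below 75%, the collection mean minus 3 SD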;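 further: signal is porphyrin accumulated inside mitochondria; 100% equals median channel fluorescence of DMSO control wells; lower ratio means ABCB6 inhibition with less porphyrin fluorescence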
# CRFR2-BP ag: agonists of human CRF-binding protein/CRF-R2 receptor complex; HEK293 CRF-R2/CRF-BP, calcium dye fluorescence (FLIPR); percent of saturating CRF peptide response; activation, % at 13.2 µM; actives 0.46% (n = 350,000);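 active means activation of at least 50%, plus an integration ratio under a set limit after plate pattern correction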;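 further: plate controls were neutral control wells without compound for no effect and CRF at EC100 for full effect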
# CRFBP-R2 block: antagonists of CRF-binding protein/CRF-R2 receptor complex; HEK293 CRF-R2/CRF-BP, CRF-induced calcium fluorescence; inhibition, % at 11.8 µM; actives 0.59% (n = 350,000);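 active means inhibition of the ligand-induced calcium signal above about 50% at the single tested concentration, limit read from the data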
# MEKK3 PB1 HTS: modulators (inhibitors or enhancers) of MEK5 binding to human MEKK3 PB1 domain. Q99759. bead-based flow cytometry, Alexa488-MEK5 binding to MEKK3; actives lie on both sides; 0 = blocked by unlabeled MEK5, 100 = vehicle. binding response (% of control), % at 10 µM. actives 1.4% (n = 290,000). AID 1529;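 active means binding response more than 3 SD above or below the average of its plate-row segment, actives on both sides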;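 further: Alexa488 bead fluorescence after subtracting the streptavidin-only scavenger bead signal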
# Target sequence (Q99759 whole entry, looked up, the tested form may be a part): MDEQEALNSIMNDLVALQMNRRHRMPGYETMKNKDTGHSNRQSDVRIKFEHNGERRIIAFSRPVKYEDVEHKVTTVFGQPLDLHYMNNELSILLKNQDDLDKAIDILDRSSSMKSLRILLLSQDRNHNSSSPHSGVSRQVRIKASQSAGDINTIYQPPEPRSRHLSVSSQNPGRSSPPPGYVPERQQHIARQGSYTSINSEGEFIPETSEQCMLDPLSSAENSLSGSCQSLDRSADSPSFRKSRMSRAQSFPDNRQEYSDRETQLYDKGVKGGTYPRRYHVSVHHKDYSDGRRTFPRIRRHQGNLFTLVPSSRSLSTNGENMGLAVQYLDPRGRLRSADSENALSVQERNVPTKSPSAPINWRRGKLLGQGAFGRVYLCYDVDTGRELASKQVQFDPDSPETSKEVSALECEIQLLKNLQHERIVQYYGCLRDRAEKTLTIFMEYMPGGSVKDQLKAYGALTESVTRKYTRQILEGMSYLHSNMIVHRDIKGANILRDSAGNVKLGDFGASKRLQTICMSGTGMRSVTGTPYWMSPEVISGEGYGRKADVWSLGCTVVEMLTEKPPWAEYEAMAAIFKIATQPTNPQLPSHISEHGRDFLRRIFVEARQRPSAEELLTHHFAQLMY
# * marks the source's active call; other numbers are inactive results; i = inactive; . = not tested or not shown; [ ] = remark or other dose.
SMILES,MEKK2 WT-MEK5,MEKK2mut PB1 HTS,ABCB6 inh MLPCN,CRFR2-BP ag,CRFBP-R2 block,MEKK3 PB1 HTS
COc1ccc(-n2ncc3c(=O)n(CC(=O)NC(C)C)cnc32)cc1,110,12,100,-2,12,100
COCCn1c(SCC(=O)Nc2cccc(C(=O)OC)c2)nc2ccccc2c1=O,99,2,88,-4,71*,97
COc1ccc(NCC(=O)Nc2c(C)cccc2C)cc1S(=O)(=O)N1CCOCC1,.,.,120,-2,8,.
CCOc1ccc2c(c1)/C(=N/N1C(=O)c3ccccc3C1=O)C(=O)N2,85,-13,97,0,105*,93
CCC(c1nnc(SCC(=O)Nc2c(F)cccc2F)n1Cc1ccccc1)N(C)C (stereo not drawn),107,5,92,-3,60*,105
Cc1cc(-c2ccccc2)nc(SC(C(=O)O)c2ccccc2)n1 (stereo not drawn),-1.0*,4,96,0,0,103
CCOC(=O)CC1C(=O)NCCN1C(=O)Nc1ccc(Cl)cc1 (stereo not drawn),103,4,105,1,6,98
c1ccc(CSc2ccc(-c3ccc4c(c3)OCO4)nn2)cc1,110,10,99,1,15,101
CCn1ccnc1CNCc1cn(-c2cc(C)ccc2C)nc1-c1ccccc1,112,7,99,0,-20,97
CCN(CCO)Cc1csc2cccc(Br)c12,.,.,99,-3,83*,.
CCOC(=O)c1cc(S(=O)(=O)Nc2cccc(OC)c2)cn1C,97,2,102,-1,10,99
NC(=Nc1ccccc1)Nc1ccccc1,117,12,98,147*,29,110
CCOc1ccc(C(=O)N2CCN(Cc3ccccc3)CC2)cc1OCC,104,3,96,-4,9,105
CCOC(=O)C1CCN(C(=O)c2ccccc2CCc2ccccc2)CC1,108,3,99,1,0,103
COc1cc(C[C@H](C)[C@H](C)Cc2ccc3c(c2)OCO3)ccc1O,100,2,96,0,59*,96
O=C(Oc1ccccc1)c1ccc(NC(=O)c2ccco2)cc1,107,4,98,-3,79*,110
CN1CCN(C(c2ccc(Cl)cc2)c2cc(Cl)c3cccnc3c2O)CC1 (stereo not drawn),137*,28*,94,2,-31,106
CC(=O)c1cccc(NC(=O)CN(C)Cc2ccc(OC(F)F)cc2)c1,99,-5,102,-4,13,96
CCCS(=O)(=O)c1nc(S(=O)(=O)c2ccc(C)cc2)c(N2CCCC2)s1,107,5,94,89*,-82,104
Nc1ccc2nc3c(=O)n(C4CCCCC4)c(=O)[nH]c3nc2c1,98,5,109,167*,-119,103
CCc1nnc(NC(=S)Nc2ccccc2)s1,88,-9,110,-2,57*,96
CNC(=O)/C(C#N)=C/c1c(N2CCCCCC2)nc2c(C)cccn2c1=O,105,7,101,-2,-2,106
Cc1nn(-c2cc(C(F)(F)F)ccc2Cl)c2nc(C(F)(F)F)[nH]c(=O)c12,71,-8,99,-1,38,77
Cc1sc(NC(=O)C2CCCCC2C(=O)O)c(C(N)=O)c1-c1ccc(C(C)(C)C)cc1 (stereo not drawn),98,10,105,104*,31,105
COCCn1c(N)c(N(Cc2ccccc2)C(=O)CSCC(=O)Nc2ccc(C)cc2)c(=O)[nH]c1=O,.,.,102,0,0,.
SMILES,MEKK2 WT-MEK5,MEKK2mut PB1 HTS,ABCB6 inh MLPCN,CRFR2-BP ag,CRFBP-R2 block,MEKK3 PB1 HTS
O=c1cc(CN2CCN(Cc3ccccc3)CC2)c2cc(O)ccc2o1,107,4,97,0,85*,109
Cc1cn([C@H]2C[C@H](O)[C@@H](CCC(=O)NCc3ccc(N(C)C)cc3)O2)c(=O)[nH]c1=O,.,.,102,0,-6,.
CC1(C)C[C@H](O)[C@@]23C[C@@H](OC2=O)[C@]2(C)C(=CCC4[C@@]5(C)CC[C@H](O)C(C)(C)C5CC[C@]42C)[C@@H]3C1 (stereo partly drawn),102,1,.,74*,-43,102
COc1cccc(C2=CC(c3ccccc3)n3nnnc3N2)c1 (stereo not drawn),.,.,98,1,-27,.
O=S(=O)(c1ccc2c(c1)C(O)c1ccccc1CC2)C(F)(F)F (stereo not drawn),.,.,105,3,-6,.
CCN(CC)c1ccc(/C=C2\C(=N)N3N=C(CC(=O)N4CCOCC4)SC3=NC2=O)cc1,87,-26,263,109*,-57,93
Cc1ccccc1NC(=O)c1ccc(-c2ccc(Cl)cc2Cl)o1,98,-1,103,-3,66*,108
O=C(O)c1ccccc1NS(=O)(=O)c1ccc2c(c1)OCCO2,97,-7,96,-1,57*,102
Cc1cccc(-n2nnc3c(=O)n(Cc4ccccn4)cnc32)c1,101,0,92,0,2,104
O=C1C(=Cc2ccncc2)CCCc2ccccc21,.,.,96,-2,70*,.
Cc1ccc(S(=O)(=O)N2CCOCC2)cc1NC(=O)COC(=O)/C=C/c1ccco1,.,.,89,0,-4,.
O=C(NCc1ccncc1)C(=O)NCC1OCCN1S(=O)(=O)c1cc(F)ccc1F (stereo not drawn),98,2,96,1,-2,98
Cc1ccccc1Cc1c(C)nc2nc(SCC(=O)NCCCN3CCCC3)nn2c1C,136*,19,95,0,3,105
C#CCOCCOCCOCCNc1nc(N2CCN(C(=O)C([C@@H](C)CC)n3cc(C(N)CC(C)C)nn3)CC2)nc(N2CCN(C(=O)[C@H](CCC(=O)O)n3cc(C(N)Cc4ccc(O)cc4)nn3)CC2)n1 (stereo partly drawn),113,9,99,0,9,105
Cc1ccc(NC(=O)CCc2nnc3ccc(N4CCC(C)CC4)nn23)nc1,104,0,101,0,-8,100
COc1cc(NC(=O)c2ccc3c(c2)S(=O)(=O)N=C2CCCCCN23)cc(OC)c1,.,.,98,-2,11,.
CCOC(=O)C1CCCN(C(=O)COC(=O)c2cccs2)C1 (stereo not drawn),.,.,101,-2,95*,.
CC(C)(C)N1CC2([N+](=O)[O-])CN(C(C)(C)C)CC([N+](=O)[O-])(C1)C2,119,17,98,167*,-122,110
COc1cccc(OCc2cc(C(=O)N3CCN(C(C)=O)CC3)no2)c1,101,-1,99,-1,-4,104
